Laboratory results taken from PubChem BioAssay (Tox21).
Results filed as inconclusive are left out. Calls of active or inactive are those of the source. Unless noted, calls follow the shape of the dose curve; as a rule, active = well fitted curve in the direction sought with a large enough effect in the repeat runs; inconclusive = weak or mixed curves; inactive = no such curve, though single readings can be large; an effect the other way counts as inactive or inconclusive.

Tests used:
[1] = qHTS assay to identify small molecule antagonists of the estrogen related receptor (ERR) signaling pathway from Tox21 library - cell viability counter screen (AID 1224834); also: nearly all actives have a fitted effect of over 30% in size; also: potency is read from the fitted curve at half-maximal effect
Procedure, shortened: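 ERR reporter cells, 2,000 per well, rested 6 h, then exposed to compound in DMSO for 17.5 hours at 37 C. Viability read as fluorescence after 30 min with CellTiter-Fluor.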

[2] = biological target: Luciferin 4-monooxygenase (Photinus pyralis) (UniProt P08659); experiment: qHTS assay to identify small molecule inhibitors of firefly luciferase (AID 1224835); also: nearly all actives have a fitted effect of over 25% in size; also: potency is read from the fitted curve at half-maximal effect
Sequence of Luciferin 4-monooxygenase (Photinus pyralis) (P08659 whole entry, looked up): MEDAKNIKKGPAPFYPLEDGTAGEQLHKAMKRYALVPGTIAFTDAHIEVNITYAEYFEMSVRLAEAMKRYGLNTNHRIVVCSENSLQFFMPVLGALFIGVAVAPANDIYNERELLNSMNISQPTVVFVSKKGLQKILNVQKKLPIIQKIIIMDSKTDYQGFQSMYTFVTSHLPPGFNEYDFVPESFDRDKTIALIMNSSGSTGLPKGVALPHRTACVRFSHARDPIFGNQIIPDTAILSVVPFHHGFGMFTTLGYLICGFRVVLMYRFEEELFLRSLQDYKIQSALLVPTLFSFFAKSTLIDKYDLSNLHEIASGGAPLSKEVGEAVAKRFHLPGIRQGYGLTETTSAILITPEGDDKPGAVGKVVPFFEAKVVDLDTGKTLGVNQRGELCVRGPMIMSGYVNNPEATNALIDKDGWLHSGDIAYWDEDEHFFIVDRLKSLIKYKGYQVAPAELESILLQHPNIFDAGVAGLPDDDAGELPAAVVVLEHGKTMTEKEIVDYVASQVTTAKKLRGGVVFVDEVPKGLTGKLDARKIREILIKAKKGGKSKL
Procedure, shortened: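 Inhibition of purified Photinus luciferase is measured by luminescence. Substrate levels (D-luciferin, ATP) sit at their KM values. Each compound is tested in a concentration series.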

[3] = qHTS assay to identify small molecule agonists of the constitutive androstane receptor (CAR) signaling pathway - cell viability counter screen (AID 1224836); also: nearly all actives have a fitted effect of over 45% in size; also: potency is read from the fitted curve at half-maximal effect
Procedure, shortened: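 Viability read-out: CellTiter-Fluor fluorescence after 23 h compound exposure at 37 C/5% CO2 in double-stable HepG2-CYP2B6-hCAR cells, with PK11195 present at 0.75 uM final; compounds tested in 15-point titration.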

[4] = qHTS assay to identify small molecule antagonists of the constitutive androstane receptor (CAR) signaling pathway - cell viability counter screen (AID 1224837); also: nearly all actives have a fitted effect of over 45% in size; also: potency is read from the fitted curve at half-maximal effect
Procedure, shortened: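 HepG2 cells stably carrying hCAR and CYP2B6-2.2kb reporter, stimulated with 50 nM CITCO and compounds at 15 concentrations for 23 h at 37 C. Viability measured by CellTiter-Fluor fluorescence.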

[5] = biological target: Nuclear receptor subfamily 1 group I member 3 (Homo sapiens) (UniProt Q14994); experiment: qHTS assay to identify small molecule antagonists of the constitutive androstane receptor (CAR) signaling pathway (AID 1224838); also: nearly all actives have a fitted effect of over 40% in size; also: potency is read from the fitted curve at half-maximal effect
Sequence of Nuclear receptor subfamily 1 group I member 3 (Homo sapiens) (Q14994 whole entry, looked up): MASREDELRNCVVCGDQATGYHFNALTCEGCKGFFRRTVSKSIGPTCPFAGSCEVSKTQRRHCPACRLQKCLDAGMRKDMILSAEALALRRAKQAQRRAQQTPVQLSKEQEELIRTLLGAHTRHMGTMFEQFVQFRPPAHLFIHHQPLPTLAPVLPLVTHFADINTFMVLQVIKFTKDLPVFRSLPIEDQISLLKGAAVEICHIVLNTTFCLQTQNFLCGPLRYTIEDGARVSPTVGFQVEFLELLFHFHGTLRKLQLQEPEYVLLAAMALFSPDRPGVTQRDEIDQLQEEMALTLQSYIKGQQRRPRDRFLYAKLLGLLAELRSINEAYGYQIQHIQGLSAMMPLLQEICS
Procedure, shortened: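 HepG2 cells stably carrying hCAR and a CYP2B6-2.2kb luciferase reporter, seeded 4 hrs before compound (15 concentrations). Stimulated with 50 nM CITCO for 24 hr at 37 C. ONE-Glo luminescence read after 30 min at room temperature.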

[6] = biological target: Nuclear receptor subfamily 1 group I member 3 (Homo sapiens) (UniProt Q14994); experiment: qHTS assay to identify small molecule agonists of the constitutive androstane receptor (CAR) signaling pathway (AID 1224839); also: nearly all actives have a fitted effect of over 15% in size
Procedure, shortened: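 Luminescence read-out (ONE-Glo, 30 min, room temperature) from double-stable HepG2-CYP2B6-hCAR cells exposed 24 h to 15-point compound series in presence of 0.75 uM PK11195 final.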

[7] = qHTS assay to identify small molecule antagonists of the estrogen related receptor signaling pathway with the pleiotropic PPARgamma coactivator (PGC) from Tox21 10K library - cell viability counter screen (AID 1224840; active = well fitted cell-killing curve with a large enough effect in the repeat runs, not every such curve was filed as active; also: nearly all actives have a fitted effect of over 40% in size; also: potency is read from the fitted curve at half-maximal effect)
Procedure, shortened: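 PGC/ERR cells (2,000/well) plated 6 h, then compound-treated for 17.5 h at 37 C. Viability measured by CellTiter-Fluor fluorescence after 30 min at 37 C, multiplexed with the pathway assay.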

[8] = biological target: Thyrotropin receptor (Homo sapiens) (UniProt P16473); experiment: qHTS assay to identify small molecule agonists of the thyroid stimulating hormone receptor (TSHR) signaling pathway (AID 1224843; calls by dose curve; also: nearly all actives have a fitted effect of over 45% in size; also: potency is read from the fitted curve at half-maximal effect)
Sequence of Thyrotropin receptor (Homo sapiens) (P16473 whole entry, looked up): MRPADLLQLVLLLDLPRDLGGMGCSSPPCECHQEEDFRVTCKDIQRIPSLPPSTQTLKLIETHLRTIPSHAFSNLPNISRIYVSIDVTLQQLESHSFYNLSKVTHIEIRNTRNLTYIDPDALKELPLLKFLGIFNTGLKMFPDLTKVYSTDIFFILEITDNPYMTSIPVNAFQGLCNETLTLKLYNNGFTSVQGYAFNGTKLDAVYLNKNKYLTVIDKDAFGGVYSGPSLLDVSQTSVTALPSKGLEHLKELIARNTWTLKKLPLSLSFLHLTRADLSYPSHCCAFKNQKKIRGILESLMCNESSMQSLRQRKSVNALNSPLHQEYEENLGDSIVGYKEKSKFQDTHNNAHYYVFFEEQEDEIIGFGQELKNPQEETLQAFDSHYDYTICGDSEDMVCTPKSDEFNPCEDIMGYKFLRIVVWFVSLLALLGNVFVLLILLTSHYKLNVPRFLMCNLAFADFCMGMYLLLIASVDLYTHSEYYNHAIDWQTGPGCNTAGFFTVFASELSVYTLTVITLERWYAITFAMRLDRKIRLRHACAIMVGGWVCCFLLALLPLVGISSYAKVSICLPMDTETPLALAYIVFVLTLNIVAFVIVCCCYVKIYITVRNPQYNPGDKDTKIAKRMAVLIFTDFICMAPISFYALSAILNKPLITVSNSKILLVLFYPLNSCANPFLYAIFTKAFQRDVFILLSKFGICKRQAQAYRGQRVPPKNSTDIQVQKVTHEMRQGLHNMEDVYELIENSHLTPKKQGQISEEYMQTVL
Procedure, shortened: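 Screening of the Tox21 10K collection used HEK293 cells engineered with TSHR at 800 cells per well. After a 30-min room-temperature compound exposure, HTRF cAMP reagents were added and fluorescence recorded 1 h later.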

[9] = qHTS assay to identify small molecule agonists of the hypoxia (HIF-1) signaling pathway - cell viability counter screen (AID 1224844; calls by dose curve; also: nearly all actives have a fitted effect of over 50% in size; also: potency is read from the fitted curve at half-maximal effect)
Procedure, shortened: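 HRE-bla ME-180 cells, 2,000/well in 0.5% dialyzed FBS medium, treated 17 h at 37C with compounds. Viability read in the same wells as the bla reporter, by CellTiter-Glo luminescence after 30 min at room temperature.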

[10] = qHTS assay to identify small molecule agonists of H2AX (AID 1224845; active = well fitted activation curve with a large enough effect in the signal ratio in the repeat runs, not every such curve was filed as active; the % refers to the signal ratio)
Procedure, shortened: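 Phospho-H2AX Ser139 measured by HTRF (ex 320 nm; em 665 and 620 nm) after 24 hr antibody incubation. Compounds, 15 concentrations, 0.76% DMSO, were applied to CHO-K1 cells for 3hr at 37C before lysis.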

[11] = qHTS assay to identify small molecule agonists of the hypoxia (HIF-1) signaling pathway (AID 1224846; active = well fitted activation curve with a large enough effect in the signal ratio in the repeat runs, not every such curve was filed as active; the % refers to the signal ratio)
Procedure, shortened: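 HRE-bla ME-180 beta-lactamase reporter cells in medium with 0.5% dialyzed FBS, pre-incubated 5 h then exposed to compounds 17 h at 37C, 5% CO2; reporter induction read with CCF4-AM FRET substrate.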

[12] = qHTS assay to identify small molecule agonists of H2AX - cell viability counter screen (AID 1224847; calls by dose curve; also: nearly all actives have a fitted effect of over 30% in size; also: potency is read from the fitted curve at half-maximal effect;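 as to activity change, negative = cytotoxicity: wild-type CHO-K1 cells; top concentration of the series differs between compounds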)
Procedure, shortened: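 CHO-K1 wt, 1000 cells/well, o/n 37C; cpds 15 conc, 3 h 37C, 0.76% DMSO; CellTiter-Glo, 30 min RT, luminescence.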

[13] = qHTS RealTime-Glo MT Cell Viability Assay in HepG2 cells - 24 hour (AID 1224867); also: nearly all actives have a fitted effect of over 50% in size; also: potency is read from the fitted curve at half-maximal effect
Procedure, shortened: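 Compound treatment began 5 h after plating HepG2 cells (600/well) with NanoLuc luciferase and prosubstrate. Plates stayed at 37 C for 40 h; luminescence was captured at six time points, 0 h through 40 h.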

[14] = qHTS RealTime-Glo MT Cell Viability Assay in HEK293 cells - 32 hour (AID 1224868); also: nearly all actives have a fitted effect of over 50% in size; also: potency is read from the fitted curve at half-maximal effect
Procedure, shortened: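 Quantitative high-throughput screen of the Tox21 10K library in HEK293: cells and RealTime-Glo reagents plated together, compound added at 5 h, luminescence monitored through 40 h at 37 C.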

[15] = A CellTox Green Cytotoxicity Assay to monitor cytotoxicity in HEK293 cells - 0 hour (AID 1224869); also: nearly all actives have a fitted effect of over 50% in size
Procedure, shortened: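 HEK293 cells, 600/well, were preincubated 5 hours and then exposed to compounds at 37 C for up to 40 hours. A cell-impermeant cyanine dye staining dead-cell DNA was read by fluorescence at 0, 8, 16, 24, 32 and 40 h time points.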

[16] = qHTS RealTime-Glo MT Cell Viability Assay in HepG2 cells - 40 hour (AID 1224870); also: nearly all actives have a fitted effect of over 50% in size; also: potency is read from the fitted curve at half-maximal effect
Procedure, shortened: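 Real-time viability: cells seeded at 600 per well together with NanoLuc and cell-permeant prosubstrate, compounds added after 5 h incubation. Luminescence tracked at 0, 8, 16, 24, 32 and 40 h of exposure.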

[17] = qHTS assay to identify small molecule agonists of the estrogen related receptor signaling pathway with the pleiotropic PPARgamma coactivator (PGC) from Tox21 10K library (AID 1224842); also: nearly all actives have a fitted effect of over 15% in size
Procedure, shortened: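 Luminescence from One-Glo (30 min, room temperature) measured after PGC/ERR cells had 18 h at 37 C with pinned compound (23 nL in DMSO). Cells had been seeded at 2,000 per well and pre-incubated 6 h.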

[18] = qHTS assay to identify small molecule antagonists of the estrogen related receptor (ERR) signaling pathway from Tox21 library (AID 1224848); also: nearly all actives have a fitted effect of over 50% in size; also: potency is read from the fitted curve at half-maximal effect
Procedure, shortened: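 Antagonist-mode screen of the Tox21 10K library in an NTP-provided ERR reporter cell line; 18 h compound exposure at 37 C, luminescence measured with ONE-Glo.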

[19] = qHTS assay to identify small molecule agonists of the estrogen related receptor (ERR) signaling pathway from Tox21 library (AID 1224849; calls by dose curve; also: nearly all actives have a fitted effect of over 15% in size); settings: ERR reporter cell line, ONE-Glo luciferase, 18 h; at 92.4 µM (top of the series) unless noted
Procedure, shortened: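 ERR reporter cells (NTP line) pre-incubated 6 hours at 37 C, then exposed to compounds for 18 hours at 37 C. ONE-Glo luciferase luminescence was read after 30 minutes at room temperature.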

[20] = qHTS assay to identify small molecule antagonists of the estrogen related receptor signaling pathway with the pleiotropic PPARgamma coactivator (PGC) from Tox21 10K library (AID 1224841; call rule not given here; also: potency is read from the fitted curve at half-maximal effect)
Procedure, shortened: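 PGC/ERR cell line, 2,000 cells/well, pre-incubated 6 hours at 37 C, then exposed to compounds for 18 hours at 37 C; luciferase read with One-Glo luminescence after 30 min at room temperature.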
% is scaled to controls: 0 for no effect and ±100 for the full control effect.

CO[Si](CCCNc1ccccc1)(OC)OC
inactive: Potency [1] | Potency [2] | Potency [3] | Potency [4] | Potency [5] | Potency [6] | Potency [7] | Potency [8] | Potency [9] | Potency [10] | Potency [11] | Potency [12] | Potency [13] | Potency [14] | Potency [15] | Potency [16]

CCN1/C(=C/C=C/c2sc3ccccc3[n+]2CC)Sc2ccccc21
inactive: activation [6] -9.24% [at 19 µM] | activation [17] -14.5% [at 19 µM] | activation [8] 1.82% [at 19 µM] | activity change, negative = cytotoxicity [9] 19.1% [at 15.8 µM] | activation [11] 0.484% [at 15.8 µM] | activity change, positive = activation [19] -58.8% [at 19 µM] | cytotoxicity [15] -12.5% [at 15.8 µM]
active: Potency [1] 5.8 µM | Potency [2] 9.52 µM | Potency [3] 13 µM | Potency [4] 11.6 µM | Potency [5] 14.6 µM | Potency [7] 6.51 µM | Potency [12] 7.6 µM | Potency [18] 0.231 µM | Potency [14] 1.04 µM

CN(C)c1ccc(C2(c3ccc(N(C)C)cc3)OC(=O)c3cc(N(C)C)ccc32)cc1
inactive: Potency [1] | Potency [2] | Potency [3] | Potency [4] | Potency [5] | Potency [6] | Potency [7] | Potency [20] | Potency [17] | Potency [8] | Potency [9] | Potency [12] | Potency [18] | activity change, positive = activation [19] -13.6% | Potency [14] | Potency [15]

Cc1c(C)c2c(c(C)c1OC(=O)CCC(=O)O)CC[C@@](C)(CCC[C@H](C)CCC[C@H](C)CCCC(C)C)O2
active: Potency [9] 1.4 µM | Potency [16] 55.6 µM
inactive: Potency [1] | Potency [2] | Potency [3] | Potency [4] | Potency [5] | Potency [6] | Potency [7] | Potency [20] | Potency [17] | Potency [8] | Potency [10] | Potency [12] | Potency [18] | activity change, positive = activation [19] -23.6% | Potency [15]

OC1(c2ccc(Cl)c(C(F)(F)F)c2)CCN(CCCC(c2ccc(F)cc2)c2ccc(F)cc2)CC1
active: Potency [1] 21.1 µM | Potency [3] 23.7 µM | Potency [4] 13.3 µM | Potency [5] 13.3 µM | Potency [7] 18.8 µM | Potency [20] 29.8 µM | Potency [9] 6.74 µM | Potency [12] 55.2 µM | Potency [18] 8.41 µM | Potency [13] 9.52 µM | Potency [14] 9.52 µM | Potency [16] 9.52 µM
inactive: Potency [2] | Potency [6] | Potency [17] | Potency [8] | activity change, positive = activation [19] -71.9% [at 42.5 µM] | Potency [15]

O=S1(=O)CC(Cl)(Cl)C(Cl)(Cl)C1
inactive: Potency [2] | Potency [17] | activity change, positive = activation [19] -79.8% | Potency [15]
active: Potency [1] 15.4 µM | Potency [3] 12.2 µM | Potency [4] 8.63 µM | Potency [7] 9.69 µM | Potency [20] 13.7 µM | Potency [8] 4.86 µM | Potency [9] 3.89 µM | Potency [12] 25.3 µM | Potency [18] 15.4 µM | Potency [16] 6.16 µM
